Data reported in PubChem BioAssay (EPA / NIEHS).
Activity calls are given as the source filed them. How the source made its calls: active means hit-call score of the fitted dose curve at least 0.9, where 1 is the maximum; inactive means score below 0.9.

What was measured:
Settings in all cases: mRNA level, 48 h; actives raise or lower the signal
[1] = read-out: Fatty Acid-Binding Protein 1 (FABP1), FABP1 (gene 2168); assay: LTEA_HepaRG_FABP1: Life Technologies and Expression Analysis (LTEA) Assay for Fatty Acid-Binding Protein 1 (FABP1) using HepaRG (AID 2283494)
How it was run: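 Values reflect bidirectional concentration-response fitting of FABP1 mRNA change against 0.5% DMSO controls. Human HepaRG cultures received eight half-log doses (top 100 uM) for 48 h; expression quantified by TaqMan qRT-PCR with housekeeping-gene normalization.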

[2] = read-out: Cytochrome P450 4A22 (Homo sapiens) (UniProt Q5TCH4); assay: LTEA_HepaRG_CYP4A22: Life Technologies and Expression Analysis (LTEA) Assay for Cytochrome P450 4A22 (CYP4A22) using HepaRG (AID 2283495)
How it was run: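 Concentration-response (8 points, max 100 uM, 0.5% DMSO) in human HepaRG liver cells after 48 h exposure. CYP4A22 mRNA by TaqMan qRT-PCR with housekeeping-gene normalization.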

[3] = read-out: Cytochrome P450 7A1 (Homo sapiens) (UniProt P22680); assay: LTEA_HepaRG_CYP7A1: Life Technologies and Expression Analysis (LTEA) Assay for Cytochrome P450 7A1 (CYP7A1) using HepaRG (AID 2283496)
How it was run: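 Using 0.5% DMSO as vehicle and baseline, chemicals were tested in duplicate over an 8-point range from 100 uM on HepaRG cells for 48 h; qRT-PCR signals were normalised to ACTB, GAPDH and POLR2A.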

[4] = read-out: Glutathione S-Transferase (GSTA2), GSTA2 (gene 2939); assay: LTEA_HepaRG_GSTA2: Life Technologies and Expression Analysis (LTEA) Assay for Glutathione S-Transferase (GSTA2) using HepaRG (AID 2283497)
How it was run: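 Oxidative-stress marker GSTA2 is quantified by TaqMan qRT-PCR in HepaRG cultures treated 48 h across an eight-point range to 100 uM. Expression is normalized to endogenous controls and compared with 0.5% DMSO vehicle.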

[5] = read-out: Glutamate-cysteine ligase catalytic (GCLC), GCLC (gene 2729); assay: LTEA_HepaRG_GCLC: Life Technologies and Expression Analysis (LTEA) Assay for Glutamate-cysteine ligase catalytic (GCLC) using HepaRG (AID 2283498)
How it was run: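 Oxidative-stress marker GCLC is measured as mRNA change in human HepaRG liver cells after 48 h chemical treatment in 0.5% DMSO, eight concentrations from 100 uM. Activity is fitted bidirectionally against vehicle.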

[6] = read-out: growth arrest and DNA damage 45 (GADD45G), GADD45G (gene 10912); assay: LTEA_HepaRG_GADD45G: Life Technologies and Expression Analysis (LTEA) Assay for growth arrest and DNA damage 45 (GADD45G) using HepaRG (AID 2283499)
How it was run: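 Concentration-response in HepaRG: 48 h dosing, 0.5% DMSO, highest level 100 uM. GADD45G expression by qRT-PCR, normalised to endogenous controls; bidirectional fit to DMSO.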

[7] = read-out: Glutamate-cysteine ligase regulatory (GCLM), GCLM (gene 2730); assay: LTEA_HepaRG_GCLM: Life Technologies and Expression Analysis (LTEA) Assay for Glutamate-cysteine ligase regulatory (GCLM) using HepaRG (AID 2283500)
How it was run: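 In this multiplexed HepaRG gene-expression assay, GCLM mRNA change after 48 h treatment (8 concentrations, max 100 uM) was scored against DMSO by bidirectional curve fitting.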

[8] = read-out: Glutathione S-transferase M3 (GSTM3), GSTM3 (gene 2947); assay: LTEA_HepaRG_GSTM3: Life Technologies and Expression Analysis (LTEA) Assay for Glutathione S-transferase M3 (GSTM3) using HepaRG (AID 2283501)
How it was run: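 Expression of GSTM3 is determined by qRT-PCR in human liver HepaRG cells treated 48 h with an 8-point half-log range from 100 uM in 0.5% DMSO.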

[9] = read-out: Heat shock 70 kDa protein 1 (HSPA1A), gene 3303; assay: LTEA_HepaRG_HSPA1A: Life Technologies and Expression Analysis (LTEA) Assay for Heat shock 70 kDa protein 1 (HSPA1A) using HepaRG (AID 2283502)
How it was run: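 An oxidative-stress marker readout: HepaRG cells treated 48 h in duplicate with an eight-point series (highest 100 uM) had HSPA1A mRNA quantified by TaqMan qRT-PCR. Activity was fitted in both directions using 0.5% DMSO as baseline.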

[10] = read-out: Hypoxia-inducible factor 1-alpha (Homo sapiens) (UniProt Q16665); assay: LTEA_HepaRG_HIF1A: Life Technologies and Expression Analysis (LTEA) Assay for Hypoxia-inducible factor 1 (HIF1A) Trancription factor using HepaRG (AID 2283503);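 further: HIF1A transcript by TaqMan qRT-PCR normalized to ACTB GAPDH and POLR2A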
How it was run: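 Gain- or loss-of-signal HIF1A mRNA changes are fitted against a DMSO baseline. HepaRG cultures receive eight concentrations, highest 100 uM, for 48 h in serum-free induction medium with 0.5% DMSO.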

Measured: AC50

Chain of Hypoxia-inducible factor 1-alpha (Homo sapiens) (Q16665 whole entry, looked up): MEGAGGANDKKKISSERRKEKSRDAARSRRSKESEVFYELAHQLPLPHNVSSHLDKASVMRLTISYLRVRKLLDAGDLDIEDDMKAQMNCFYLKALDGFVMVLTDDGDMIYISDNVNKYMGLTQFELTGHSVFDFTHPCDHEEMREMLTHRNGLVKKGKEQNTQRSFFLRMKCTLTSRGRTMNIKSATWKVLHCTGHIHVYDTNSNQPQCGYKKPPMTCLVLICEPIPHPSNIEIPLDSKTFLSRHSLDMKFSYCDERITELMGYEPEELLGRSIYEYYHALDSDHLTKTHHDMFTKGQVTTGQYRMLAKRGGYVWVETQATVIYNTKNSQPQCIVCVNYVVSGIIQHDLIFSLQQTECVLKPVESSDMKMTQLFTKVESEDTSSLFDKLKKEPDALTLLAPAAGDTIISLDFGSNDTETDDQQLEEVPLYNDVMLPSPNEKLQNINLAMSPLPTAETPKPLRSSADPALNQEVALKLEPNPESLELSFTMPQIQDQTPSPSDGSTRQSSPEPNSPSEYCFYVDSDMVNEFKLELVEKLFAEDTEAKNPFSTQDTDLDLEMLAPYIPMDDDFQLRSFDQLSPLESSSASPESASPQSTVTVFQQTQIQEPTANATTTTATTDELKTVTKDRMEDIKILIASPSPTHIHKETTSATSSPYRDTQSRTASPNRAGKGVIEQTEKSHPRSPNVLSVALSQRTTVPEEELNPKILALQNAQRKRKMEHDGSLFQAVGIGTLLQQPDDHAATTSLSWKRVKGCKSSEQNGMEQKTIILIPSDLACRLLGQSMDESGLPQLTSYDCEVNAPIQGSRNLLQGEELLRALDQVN

CSc1nnc(C(C)(C)C)c(=O)n1N
inactive: all assays above

CN1COCN(Cc2cnc(Cl)s2)C1=N[N+](=O)[O-]
inactive: all assays above

Cc1nn(-c2cc(NS(C)(=O)=O)c(Cl)cc2Cl)c(=O)n1C(F)F
not listed: [8]
inactive: all other assays above

CCc1cnc(C2=NC(C)(C(C)C)C(=O)N2)c(C(=O)O)c1 (stereo unspecified)
inactive: all assays above

CCOP(=S)(Oc1cnc(C(C)(C)C)nc1)OC(C)C (stereo unspecified)
active: [1] 2.01 µM | [3] 4.63 µM
not listed: [8]
inactive: all other assays above

FC(F)C(F)(F)OCC(Cn1cncn1)c1ccc(Cl)cc1Cl (stereo unspecified)
active: [1] 34.8 µM | [2] 16.6 µM | [3] 44.6 µM | [4] 38.7 µM | [6] 11.1 µM | [7] 13 µM | [9] 83.4 µM | [10] 76.4 µM
inactive: [5]

CN(C)C(=O)Nc1cccc(C(F)(F)F)c1
not listed: [4]
inactive: all other assays above

CCC(=NOC/C=C/Cl)C1=C(O)CC(C2CCOCC2)CC1=O (stereo unspecified)
not listed: [4]
inactive: all other assays above

O=c1ccc(=O)[nH][nH]1
not listed: [8]
inactive: all other assays above

CC(C)N(C(=O)SCC(Cl)=C(Cl)Cl)C(C)C
not listed: [8]
inactive: all other assays above

CN(C)NC(=O)CCC(=O)O
not listed: [8]
inactive: all other assays above

COP(=O)(OC)SCn1c(=O)oc2cc(Cl)cnc21
active: [2] 46.7 µM | [4] 65 µM
not listed: [8]
inactive: all other assays above

CCC(CC)Nc1c([N+](=O)[O-])cc(C)c(C)c1[N+](=O)[O-]
active: [1] 50 µM
not listed: [4]
inactive: all other assays above

Nc1c(Cl)cc([N+](=O)[O-])cc1Cl
active: [1] 41.8 µM | [2] 74.2 µM | [3] 50 µM | [4] 64.7 µM | [5] 88 µM | [6] 50 µM | [8] 50 µM | [9] 26.8 µM | [10] 86.6 µM
inactive: [7]

C=C(C)[C@H]1Cc2c(ccc3c2O[C@@H]2COc4cc(OC)c(OC)cc4[C@@H]2C3=O)O1
inactive: [5]
active: [1] 1.25 µM | [2] 0.834 µM | [3] 3.69 µM | [4] 3 µM | [6] 1.18 µM | [7] 2.57 µM | [8] 23.9 µM | [9] 28.9 µM | [10] 23.8 µM

CC1(C(=O)Nc2ccc(O)c(Cl)c2Cl)CCCCC1
not listed: [8]
inactive: all other assays above

CNc1cnn(-c2cccc(C(F)(F)F)c2)c(=O)c1Cl
active: [1] 26 µM | [3] 21.4 µM | [5] 28 µM | [7] 30.1 µM
inactive: all other assays above

CCCOCC(=Nc1ccc(Cl)cc1C(F)(F)F)n1ccnc1
active: [1] 14.6 µM | [2] 15.8 µM | [3] 30.6 µM | [4] 35 µM | [5] 91 µM | [9] 81.9 µM | [10] 87.3 µM
inactive: [6] | [7] | [8]

CC(C1CC1)C(O)(Cn1cncn1)c1ccc(Cl)cc1 (stereo unspecified)
active: [1] 12.5 µM | [2] 44.9 µM | [3] 18.8 µM | [4] 76.7 µM
not listed: [8]
inactive: all other assays above

CC(Oc1cccc(Cl)c1)C(=O)O (stereo unspecified)
not listed: [8] | [9]
inactive: all other assays above
